Assay outcomes from PubChem.
Anthrax LF prot – Bacillus anthracis LF protease inhibitors, primary screen, biochemical, multiplex microsphere, MLPCN library; Lethal factor (Bacillus anthracis), P15917; multiplex microsphere protease cleavage assay; inhibition, % at 10 µM; 0.12% of 360,000 active; further: plate controls were buffer without enzyme for full effect and enzyme alone for no effect
Autofluor counter – flagged as autofluorescent in microsphere protease counterscreen; fluorescence intensity (test concentration not listed); AID 624483; 3.1% of 360,000 active; compound autofluorescence counterscreen, microsphere flow cytometry; active compounds read high; in the data active means fluorescence intensity above about 16000; inconclusive means no clear call, values can overlap the other calls
BoNT A protease – BoNT/A light chain protease inhibitors, primary screen, biochemical, flow cytometry, MLPCN library. Botulinum neurotoxin type A light chain protease (Clostridium botulinum A str. ATCC 3502). inhibition, % at 10 µM. multiplex microsphere protease substrate cleavage. 0.17% of 360,000 active; further: plate controls were buffer without enzyme for full effect and enzyme alone for no effect
MazF activator – activators of E. coli MazEF toxin-antitoxin RNase, primary screen, biochemical, fluorescence, uHTS; Endoribonuclease toxin MazF (Escherichia coli (strain K12)), P0AE70; FAM/BHQ RNA-DNA oligo cleavage fluorescence, 5 h; activation, % at 20 µM; 0.32% of 350,000 active; in the data active means activation above about 50%
Target sequence (P0AE70 whole entry, looked up): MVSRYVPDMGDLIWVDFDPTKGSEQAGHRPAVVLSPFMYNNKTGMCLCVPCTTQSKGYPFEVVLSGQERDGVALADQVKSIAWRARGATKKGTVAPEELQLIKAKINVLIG
BoNT-F LC inh – BoNT/F light chain protease inhibitors, primary screen, biochemical, flow cytometry, MLPCN library; Botulinum neurotoxin type F light chain protease (Clostridium botulinum); Multiplex microsphere protease cleavage assay; inhibition, % at 10 µM; 0.22% of 360,000 active; AID 588497, 2011; in the data active means inhibition above about 35%, passing the limit was not always enough; inconclusive means no clear call, values can overlap the other calls; further: plate controls were buffer without enzyme for full effect and enzyme alone for no effect
An asterisk follows results filed as active. Compounds with a hit are over-represented: about 3.7% of the library has one in this group of screens. Unless noted, no stated cut-off is given here; in the data, active means inhibition above about 30%; inconclusive means no clear call, values can overlap the other calls; inactive means below that.

How did CCOC(=O)c1sc(=S)n(-c2cc(OC)ccc2OC)c1N do in these assays?
Anthrax LF prot: 0; Autofluor counter: 2436; BoNT A protease: 0; MazF activator: 7; BoNT-F LC inh: -8

Results for COc1ccc(CC(=O)Nc2ccc(-c3noc(-c4ccccc4OC)n3)cc2)cc1 ?
Anthrax LF prot: -2; Autofluor counter: 22431*; BoNT A protease: inconclusive; MazF activator: -16; BoNT-F LC inh: 0

What do the screens show for `CC(C)CO/C(=N/S(=O)(=O)c1ccccc1)c1ccccc1`?
Anthrax LF prot: -3; Autofluor counter: 21474*; BoNT A protease: -1; MazF activator: 5; BoNT-F LC inh: -3

How did CN1CCN(C2CN(Cc3cn(Cc4ccccc4)nn3)S(=O)(=O)C2)CC1 (stereo unspecified) do in these assays?
Anthrax LF prot: -7; Autofluor counter: 3937; BoNT A protease: 0; BoNT-F LC inh: -4

Results for O=C1NN=C2CCCCCC12 (stereo unspecified) ?
Anthrax LF prot: -2; Autofluor counter: 2952; BoNT A protease: 0; MazF activator: -3; BoNT-F LC inh: -5

How did CC(C)C[C@H]1CN(CCCC[C@@H]2CNC(=O)C(=O)N2CCc2ccccc2)C(=O)C(=O)N1CCc1ccccc1 do in these assays?
Anthrax LF prot: -11; Autofluor counter: 5389; BoNT A protease: 0; BoNT-F LC inh: -6

Results for CCc1ccccc1NC(=O)Cn1nc(C(F)(F)F)cc1C1CC1 ?
Anthrax LF prot: -2; Autofluor counter: 16270*; BoNT A protease: inconclusive; MazF activator: -2; BoNT-F LC inh: -1

How did CCOc1ccccc1-c1n[nH]c(=S)o1 do in these assays?
Anthrax LF prot: -1; Autofluor counter: 17280*; BoNT A protease: -5; MazF activator: 19; BoNT-F LC inh: -6

What do the screens show for `Cc1cc(C)n(CC(=O)NNC(=O)c2ccc(NC(=O)CC#N)cc2)n1`?
Anthrax LF prot: 2; Autofluor counter: 5544; BoNT A protease: -1; MazF activator: 6; BoNT-F LC inh: -1

What do the screens show for `CCCN(CCC)CCCNS(=O)(=O)c1ccc2c(c1)oc(=O)n2C`?
Anthrax LF prot: -8; Autofluor counter: 23740*; BoNT A protease: inconclusive; MazF activator: -4; BoNT-F LC inh: -11

Results for COc1cnc(-c2ccccn2)nc1Sc1cccc(Cl)c1 ?
Anthrax LF prot: -3; Autofluor counter: 17458*; BoNT A protease: -3; MazF activator: -3; BoNT-F LC inh: -5

How did O=C(CCCNC(=O)c1ccc(Cl)cc1)Nc1ccc(F)c(S(=O)(=O)N2CCOCC2)c1 do in these assays?
Anthrax LF prot: 6; Autofluor counter: 8580; BoNT A protease: 1; MazF activator: -3; BoNT-F LC inh: 0

What do the screens show for `Cc1cc(C)n(-c2nc3ccccc3c(=O)n2OCC(N)=O)n1`?
Anthrax LF prot: -1; Autofluor counter: 21858*; BoNT A protease: 0; MazF activator: -4; BoNT-F LC inh: -1

What do the screens show for `Cc1ccc(NC(=O)C2CCN(S(=O)(=O)c3ccc(C(C)(C)C)cc3)CC2)cc1S(=O)(=O)N1CCOCC1`?
Anthrax LF prot: -7; Autofluor counter: 4073; BoNT A protease: 0; MazF activator: -4; BoNT-F LC inh: -3

Results for CCOC(=O)c1sc(NC(=O)C2CC2)nc1C ?
Anthrax LF prot: -11; Autofluor counter: 7024; BoNT A protease: -1; MazF activator: -3; BoNT-F LC inh: -7

How did CC(C)(C)OC(=O)N[C@@H](Cc1ccccc1)c1nnc(SCC(=O)O)o1 do in these assays?
Anthrax LF prot: 12; Autofluor counter: 6783; BoNT A protease: 1; MazF activator: 4; BoNT-F LC inh: -1

What do the screens show for `O=C(CCN1C(=O)c2ccccc2S1(=O)=O)NCc1ccccc1Cl`?
Anthrax LF prot: -1; Autofluor counter: 5320; BoNT A protease: 1; MazF activator: -9; BoNT-F LC inh: 7

What do the screens show for `COC(=O)c1cc([N+](=O)[O-])c(-n2cncn2)c([N+](=O)[O-])c1`?
Anthrax LF prot: -4; Autofluor counter: 2583; BoNT A protease: 1; MazF activator: 3; BoNT-F LC inh: 25

How did CN1CCc2c(c(N3CCCCC3)nc3n[nH]c(N)c23)C1 do in these assays?
Anthrax LF prot: -1; Autofluor counter: 20525*; BoNT A protease: inconclusive; MazF activator: -6; BoNT-F LC inh: -3

How did COc1ccc(/C(N)=N/OC(=O)Cc2ccccc2OC)cc1 do in these assays?
Anthrax LF prot: -4; Autofluor counter: 21398*; BoNT A protease: -2; MazF activator: -7; BoNT-F LC inh: -5

What do the screens show for `FC(F)Sc1nnc(-c2cccs2)n1-c1ccccc1`?
Anthrax LF prot: 2; Autofluor counter: 19168*; BoNT A protease: 1; MazF activator: -2; BoNT-F LC inh: 1

What do the screens show for `CCOC(=O)C1(C)CCCCCN1C(=O)c1ccccc1F` (stereo unspecified)?
Anthrax LF prot: 0; Autofluor counter: 2729; BoNT A protease: 0; BoNT-F LC inh: 4

Results for Cc1ccc(C(=O)CSc2nc3ccccc3c(=O)[nH]2)cc1 ?
Anthrax LF prot: -8; Autofluor counter: 21593*; BoNT A protease: 3; MazF activator: 1; BoNT-F LC inh: 4

Results for CCCc1nc2c3ccccc3ccn2c1Cc1ccccc1 ?
Anthrax LF prot: -2; Autofluor counter: 4385; BoNT A protease: 0; BoNT-F LC inh: 1

How did Cc1cc(Br)cn2c(Cc3ccsc3)c(-c3ccco3)nc12 do in these assays?
Anthrax LF prot: 2; Autofluor counter: 5714; BoNT A protease: 2; BoNT-F LC inh: -1

How did COc1ccccc1N=C1NC(=O)/C(=C/c2ccc(N(C)C)cc2)S1 do in these assays?
Anthrax LF prot: 8; Autofluor counter: 6909; BoNT A protease: 2; MazF activator: 46; BoNT-F LC inh: 17

How did O=C(Nc1cccc(C(=O)N2CCCC2)c1)C1CC1 do in these assays?
Anthrax LF prot: -4; Autofluor counter: 3084; BoNT A protease: 0; MazF activator: 2; BoNT-F LC inh: -5

Results for CCOCC(=O)Nc1cc(-c2cn3cccnc3n2)ccc1C ?
Anthrax LF prot: -2; Autofluor counter: 22267*; BoNT A protease: inconclusive; MazF activator: 3; BoNT-F LC inh: -6

Results for COc1cc2ccccc2nn1 ?
Anthrax LF prot: 0; Autofluor counter: 6289; BoNT A protease: -1; MazF activator: 7; BoNT-F LC inh: 6

Results for COc1ccccc1NC(=O)c1oc2ccccc2c1C ?
Anthrax LF prot: -7; Autofluor counter: 3803; BoNT A protease: 0; MazF activator: 0; BoNT-F LC inh: -1
